Test results: PubChem BioAssay AID540333 (Southern Research Specialized Biocontainment Screening …, 2011)
Hit rate of the full screen: of about 10,000 compounds, about 320 (3.2%) were called active. This excerpt belongs to a sample that is enriched for actives. A number with no mark means an inactive call. Cut-off read from the data, not from the text of the source: active = CPE inhibition mostly above about 9.1% (no sharp cut-off); inactive = mostly below about 7.2%.

Experiment: Dengue virus cytopathic effect inhibitors, cell-based, CPE readout, HTS (AID 540333)
Details: Dengue virus CPE inhibition in host cells, at 20 µM; stronger effect = higher value

Row | SMILES | CPE inhibition
1 | Cc1ccc(NC(=O)c2ccc(NCCN)c([N+](=O)[O-])c2)cc1 | 3.98%
2 | CCCCn1c(N)c(NCCC)c(=O)[nH]c1=O | inactive
3 | O=C1C=C(c2cc(C(F)(F)F)cc(C(F)(F)F)c2)C[C@@H](c2ccc3c(c2)OCO3)C1 | 17.9% (active)
4 | COC(=O)Cc1ccc(NC(=S)NCc2ccc(Cl)cc2)cc1 | inactive
5 | O=C(OC(C(=O)Nc1cc(Cl)cc(Cl)c1)c1ccccc1)C1=COCCO1 (stereo not given) | 32.8% (active)
6 | CC(C)c1ccccc1NC(=O)COC(=O)c1ccc(Cl)c(S(=O)(=O)N2CCCCCC2)c1 | 0.87%
7 | Cc1ccc(NC(=O)c2cc3c(s2)CCCC3)cc1S(=O)(=O)Nc1ccccc1Cl | 1.93%
8 | O=C(O)CCN1CC2([N+](=O)[O-])C=CC(=O)C([N+](=O)[O-])(C1)C2CC(=O)c1ccccc1 (stereo not given) | 0.01%
9 | CCCCNC(=O)c1onc(CSc2cccc(OC)c2)c1C(=O)NCCCC | 20.1% (active)
10 | CC(C)(C)c1ccc(S(=O)(=O)N2CCSC2)cc1 | 0.03%
11 | Cc1ccc(NC(=O)CCC(=O)NNS(=O)(=O)c2ccccc2)cc1C | inactive
12 | Cc1nn(-c2ccccc2)c(Cl)c1/C=C(\C#N)C(=O)NC(C)C | 20% (active)
13 | Cc1ccc(NNC(=O)C(O)(c2cccc(C(F)(F)F)c2)c2cccc(C(F)(F)F)c2)cc1 | 7.56%
14 | COc1ccc(-c2c(-c3cc(OC)cc(OC)c3)n(C)c3ccc(-c4ccc(N(C)C)nc4)cc23)cc1 | 0.63%
15 | CCSc1nc2ccccc2n1C(=O)c1ccc(S(=O)(=O)N2CCCCCC2)cc1 | 0.17%
16 | CC(C)CNC(=S)Nc1ccc(S(N)(=O)=O)cc1 | 0.36%
17 | Cc1ccc(Cl)cc1NC(=O)c1ccc(NC(=O)CCC(=O)O)cc1 | 0.84%
18 | CC(=O)Nc1ccc(NC(=O)COC(=O)C2(c3ccc(Cl)cc3)CCCC2)cc1 | 0.545%
19 | O=C(CN1CCN(Cc2ccccc2)CC1)Nc1ccc(S(=O)(=O)N2CCOCC2)cc1 | inactive
20 | Cc1ccc(NC(=S)NCC(C)C)cc1 | inactive
21 | CC(=O)c1ccc(N(C(=O)Cn2nnc(-c3ccccc3)n2)C(C(=O)NC2CCCCC2)c2ccccn2)cc1 (stereo not given) | 4.29%
22 | Cc1ccc(C)c(NC(=O)COC(=O)c2cccc3c2C(=O)c2ccccc2C3=O)c1 | 0.805%
23 | Cc1cccc([C@@H]2[C@@H]3C(=O)N(Cc4ccccc4)C(=O)[C@@H]3[C@]3(Cc4ccccc4)C(=O)N(c4ccccc4)C(=O)N23)c1 | 0.915%
24 | Cc1ccc(S(=O)(=O)c2cc(OC(=O)c3ccco3)ccc2OC(=O)c2ccco2)cc1 | 0.235%
25 | O=S(=O)(Nc1ccc(N=Nc2ccc(O)c3ccccc23)cc1)c1ccccc1 | 10.4% (active)

Row | SMILES | CPE inhibition
26 | O=C(Nc1cc(Cl)cc(Cl)c1)C(c1ccccc1)N1CCCCC1 (stereo not given) | 3.29%
27 | CCOc1ccc(/C=C2\SC(N3CCc4ccccc4C3)=NC2=O)cc1 | 17.6% (active)
28 | CC12CCC(C(=O)N(NC(=O)c3cccnc3)C1=O)C2(C)C (stereo not given) | 2.09%
29 | O=C(N/N=C/c1ccc(-c2ccccc2[N+](=O)[O-])o1)[C@H]1C[C@@H]1c1ccccc1 | inactive
30 | CCCCSc1nnc(CNC(=O)C23CC4CC(CC(C4)C2)C3)n1Cc1ccccc1 | 8.5% (active)
31 | O=S(=O)(c1ccccc1)N1CCN(C(=S)Nc2ccc(F)cc2)CC1 | 1.81%
32 | CCOC(=O)c1cc(-c2ccccc2)sc1NC(=O)CC | inactive
33 | COc1ccc2c(c1)C(=O)N1[C@H]3c4cc(C)ccc4OC[C@@H]3[C@H](c3ccccc3)[C@]1(C)C(=O)N2 | 14.5% (active)
34 | Cc1ccc(S(=O)(=O)Nc2ccc(-c3nnc(SCc4ccccc4Cl)o3)cc2)cc1 | 17.2% (active)
35 | CCc1cccc(C)c1NC(=O)CSc1nc(-c2ccccc2F)nc2nc[nH]c12 | inactive
36 | CN(CC(=O)Nc1ccc(Cl)c(Cl)c1)C(=O)/C=C/c1ccc(F)cc1 | 0.95%
37 | Cn1c(SCC(=O)N2c3ccccc3CCc3ccccc32)nnc1-c1ccc(O)cc1 | inactive
38 | O=C(COC(=O)c1cccc(NS(=O)(=O)c2ccc(F)c(F)c2)c1)NC(=O)NC1CCCCC1 | 3.8%
39 | CCCCOc1ccc(/C=C/C(=O)OCC(=O)NC(=O)NCC(C)C)cc1OCC | inactive
40 | Cc1ccc(OCC(=O)Nc2cc(S(=O)(=O)N3CCCCC3)ccc2C)c([N+](=O)[O-])n1 | 3.06%
41 | O=C(COc1ccc2c(-c3ccccc3)cc(=O)oc2c1)NCc1cccs1 | 0.675%
42 | O=C(CSc1nc2ccccc2s1)Nc1ccc(Cl)c(S(=O)(=O)N2CCOCC2)c1 | 0.03%
43 | CC(C)(C)OC(=O)C[C@H]1C/C=C\C[C@@H](CC(=O)N(CCO)Cc2ccccc2)C(=O)N[C@@H](c2ccccc2)COC1=O | inactive
44 | Oc1cccc(/C=N/Nc2ncnc3c2ncn3Cc2ccccc2)c1 | inactive
45 | COc1cc(SC)ccc1C(=O)NCCc1ccccc1 | 0.785%
46 | COc1ccc(Cl)cc1NC(=O)CNc1ccccc1F | 0.95%
47 | Cn1c(SCC(=O)N2c3ccccc3Sc3ccccc32)nc2ccccc21 | 10.5%
48 | Cn1c2ccccc2c(=O)c2c(=O)n(-c3ccccc3)c(C3CCCCC3)nc21 | 9.13% (active)
49 | O=C1C(Cc2ccc(F)cc2)SC(=Nc2ccccc2)N1c1ccccc1 (stereo not given) | 1.01%
50 | CC(=O)N1CCN(CC(=O)Nc2ccccc2Sc2ccccc2)CC1 | 0.615%
